Whole data set: some 110,000 compounds, median “z-score” near -0.1, cut for the highest 2% near 2. For the sample, the highest values were picked, then their nearest neighbours and some compounds at random. The source made the active and inactive calls.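 The calls were made as follows: active = z-score in the third read window above 3 or below -3; inactive = the rest.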
Biological target: Metabotropic glutamate receptor 8 (Rattus norvegicus) (UniProt P70579)
Assay: rat mGluR8 modulators via GIRK flux, primary screen, cell-based, thallium flux, HTS (AID 488969)
Conditions: HEK293 rat mGluR8, GIRK (G protein-gated inwardly rectifying potassium channel) thallium flux, FluoZin2; at 10 µM; stronger effect = higher value

Chain of Metabotropic glutamate receptor 8 (Rattus norvegicus) (P70579 whole entry, looked up): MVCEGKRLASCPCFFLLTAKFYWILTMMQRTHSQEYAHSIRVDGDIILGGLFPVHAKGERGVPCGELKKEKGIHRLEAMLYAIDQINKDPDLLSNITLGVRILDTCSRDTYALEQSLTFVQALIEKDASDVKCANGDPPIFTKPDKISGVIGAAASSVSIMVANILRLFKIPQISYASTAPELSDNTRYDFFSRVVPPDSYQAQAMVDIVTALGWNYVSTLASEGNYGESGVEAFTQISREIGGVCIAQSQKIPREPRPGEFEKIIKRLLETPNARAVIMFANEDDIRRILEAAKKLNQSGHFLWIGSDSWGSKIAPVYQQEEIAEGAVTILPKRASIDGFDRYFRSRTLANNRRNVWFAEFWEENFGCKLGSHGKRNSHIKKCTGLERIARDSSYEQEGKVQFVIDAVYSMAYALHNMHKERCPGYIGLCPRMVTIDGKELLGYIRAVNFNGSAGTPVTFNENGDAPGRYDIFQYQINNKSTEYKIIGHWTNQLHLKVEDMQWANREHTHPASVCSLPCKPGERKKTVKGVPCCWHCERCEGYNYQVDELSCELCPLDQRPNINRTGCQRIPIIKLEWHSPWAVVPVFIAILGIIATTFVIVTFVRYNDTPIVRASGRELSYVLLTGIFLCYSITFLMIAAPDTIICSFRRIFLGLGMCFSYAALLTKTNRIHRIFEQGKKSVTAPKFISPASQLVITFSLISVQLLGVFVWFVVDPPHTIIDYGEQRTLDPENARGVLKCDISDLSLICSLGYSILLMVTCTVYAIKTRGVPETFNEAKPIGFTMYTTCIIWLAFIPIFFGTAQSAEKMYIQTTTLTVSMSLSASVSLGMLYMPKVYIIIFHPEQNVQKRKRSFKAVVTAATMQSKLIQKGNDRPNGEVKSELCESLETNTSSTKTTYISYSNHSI

| Structure (SMILES) | z-score |
| --- | --- |
| O=C(c1ccccc1F)c1cn(CC(=O)N2CCCCC2)c2ccccc12 | -0.152 |
| COc1ccccc1N(CC(=O)NC1CCCCC1)C(=O)c1cnn(C(C)C)c1 | 0.21 |
| O=C(C1CCN(S(=O)(=O)c2ccccc2)CC1)N1CCC2(CC1)OCCO2 | 0.255 |
| O=[N+]([O-])c1ccc(C2[C@H]3C(c4ccccc4)=NC4(CCCCC4)N23)cc1 (some centres not stated) | -0.0546 |
| O=c1[nH]c(=O)n(C2CCCCCC2)c(O)c1C=NC1CCN(Cc2ccccc2)CC1 | -0.182 |
| CN1CCC(N(C)c2nc(-c3ccc([N+](=O)[O-])cc3)nc3ccccc23)CC1 | 0.562 |
| COC(=O)C(O)(c1ccc(NC(=S)NC(=O)c2ccccc2)cc1)C(F)(F)F (configuration not stated) | 0.443 |
| CC(C)Oc1cc(-n2c(=S)[nH]c3ccccc3c2=O)c(Cl)cc1Cl | 12.9 (active) |
| CCOC(=O)C(O)(c1ccc(N(CC)S(=O)(=O)c2ccc(C)cc2)cc1)C(F)(F)F (configuration not stated) | 2.37 |
| CN(C)CCOC(=O)c1cn(Cc2ccccc2)c2ccccc12 | 2.01 |
| NC12CN3CN(CN(C3)C1)C2 (tested in a mixture with another compound) | -0.55 |
| Cc1ccc2nc(N3CCC(C(=O)N4CCC5(CC4)OCCO5)CC3)sc2c1 | 4.28 (active) |
| CCCCc1nc(N2CCNCC2)c(C#N)c2c1CSC(C)(C)C2 | 2.01 |
| COc1cc(-n2c(=S)[nH]c3ccccc3c2=O)c(Cl)cc1Cl | 6.65 (active) |
| N#Cc1cc2c(nc1SCC(=O)Nc1cc(Cl)ccc1Cl)C1CCN2CC1 | -1.88 |
| CCC(=NCCCN(CC)CC)c1c(O)n(C2CCCCC2)c(=O)[nH]c1=O | -0.25 |
| CNCC(O)c1cccc(OC(=O)c2ccccc2C)c1 (configuration not stated) | 2.34 |
| Cc1ccc(N2C(=O)NC(=O)/C(=C\c3ccsc3)C2=O)cc1C | -0.165 |
| COc1ccc(CCNC(=O)COC(=O)Cc2ccccc2)cc1 | -0.0964 |
| CC(NC1CCCCC1)C(O)C12CC3CC(CC(C3)C1)C2 (configuration not stated) | 2.39 |
| O=C(Nc1ccc(Cl)cc1)O/N=C(\c1ccccc1)c1ccccn1 | -0.375 |
| CNC(=O)OCCc1n(C)cc[n+]1C | -0.193 |
| CC(C)c1cccc(C(C)C)c1OCCn1ccnc1 | 2.23 |
| Cc1cccc(N2C(=O)NC(=O)/C(=C\c3cccn3-c3ccc(Cl)cc3)C2=O)c1 | -0.0172 |

| Structure (SMILES) | z-score |
| --- | --- |
| O=C1CN=C(c2ccccc2)c2ccccc2N1Cc1ccc(C(F)(F)F)cc1 | 0.646 |
| Cc1ccccc1C(O)(Cc1ccccc1)C1CN2CCC1CC2 (configuration not stated) | -0.323 |
| N#CC1=C(N)Oc2c(c(=O)oc3ccccc23)C1c1ccncc1 (configuration not stated) | -0.0723 |
| CC(C)NC(C)C(=O)C12CC3CC(CC(C3)C1)C2 (configuration not stated) | 0.115 |
| CN(C)CCN=Cc1c(O)n(Cc2ccco2)c(=O)[nH]c1=O | 0.184 |
| CN1C(=O)NC(=O)C2(Cc3ccccc3N3CCOCC32)C1=O (configuration not stated) | -0.307 |
| CC(C)CC(=O)NC(Oc1ccc(Cl)cc1)C(Cl)(Cl)Cl (configuration not stated) | -0.379 |
| CN1/C(=C\C=Nc2ccccc2)C(C)(C)c2ccccc21 | -0.319 |
| CC/C(=N\Nc1ccccc1)c1c(O)n(C)c(=O)n(C)c1=O | -0.0457 |
| O=c1c(C=NCCN2CCNCC2)c(O)n(C2CCCCC2)c(=O)n1C1CCCCC1 | 2.42 |
| Cn1cccc1/C=C1/C(=O)NC(=O)N(Cc2ccccc2)C1=O | -0.709 |
| CCCCCSc1cc(OC)c(CCN)cc1OC | 1.67 |
| O=C(COc1ccc(Cl)cc1)NC1CN2CCC1CC2 (configuration not stated) | -0.215 |
| CCCCn1c(O)c(C(C)=NCCCN(C)C)c(=O)[nH]c1=O | 0.319 |
| O=C(Cn1c(=S)[nH]c2ccccc2c1=O)N1CCC2(CC1)OCCO2 | 0.264 |
| O=C1NC(=O)N(c2ccc3c(c2)OCO3)C(=O)/C1=C/c1ccc(N2CCCCC2)o1 | -0.618 |
| O=C(COC(=O)Cc1ccccc1)NC12CC3CC(CC(C3)C1)C2 | -0.0902 |
| CNCC1(c2ccccc2)CCCC1 | 0.566 |
| COCCCn1c(-c2ccc(OC)cc2)cc(C(=O)NC2CCCCCCC2)c1C | -0.648 |
| O=C(CN1C(=O)CN=C(c2ccccc2)c2ccccc21)NCc1ccco1 | -0.206 |
| N#Cc1c(Cl)nc(Cl)c2c1CCN(Cc1ccccc1)C2 | -0.608 |
| Cc1nn(Cc2ccccc2)c(C)c1C=C1C(=O)NC(=S)NC1=O | -0.287 |
| Cn1cc(C(=O)Cc2ccccc2)c2ccccc21 | 0.166 |
| OCC12CO[C@@H]3c4ccccc4[C@H](OC1)N32 (some centres not stated) | -0.0926 |

| Structure (SMILES) | z-score |
| --- | --- |
| CC(=NCC1CCCO1)c1c(O)n(-c2ccc(Cl)cc2)c(=O)[nH]c1=O (configuration not stated) | -1.18 |
| CCCCn1c(O)c(C(C)=NCCCn2ccnc2)c(=O)[nH]c1=O | 2.03 |
| CC1CCC(NCCc2ccc3c(c2)OCO3)CC1 (configuration not stated) | 0.00241 |
| O=C(c1cc2ccccn2n1)N1CCC2(CC1)OCCO2 | 4 (active) |
| COc1cc2[nH]c(=O)n(-c3cccc(Cl)c3)c(=O)c2cc1OC | -0.0317 |
| C[N+]1=C(/C=C/Nc2ccccc2)C(C)(C)c2ccccc21 | -1.45 |
| CC(C(N)=O)N1CC(c2ccc(Cl)cc2)CC1=O (configuration not stated) | -0.161 |
| CCNC(=O)C1OC(n2cnc3c(N)ncnc32)C(O)C1O (configuration not stated) | 2 |
| CC(=NCC1CCCO1)c1c(O)n(-c2ccccc2)c(=O)[nH]c1=O (configuration not stated) | 0.0257 |
| CCCCn1c(O)c(C(CC)=NCc2cc(OC)cc(OC)c2)c(=O)[nH]c1=O | -0.703 |
| CN1CCN(Cc2ccc(Br)s2)CC1 | 0.759 |
| CCN(CC)c1ccc(CN2CC=C(c3ccc(F)cc3)CC2)cc1 | 0.0485 |
| CCC(C)c1ccc(N2C(=O)NC(=O)/C(=C/c3cccn3CCOc3ccc(C)cc3)C2=O)cc1 (configuration not stated) | 0.272 |
| CC(C)CCn1c(=O)c(C(=O)Nc2ccccc2S(N)(=O)=O)c(O)c2ccccc21 | 2 |
| Cc1cc(C)nc(NC2=NCCS2)n1 | 0.179 |
| CN1/C(=C\C=C\C2=[N+](C)c3ccc4ccccc4c3C2(C)C)C(C)(C)c2ccccc21 | 5.85 (active) |
| CCCCn1c(C)c(C(=O)O)c2cc(OC)ccc21 | -0.364 |
| COc1ccc(-n2c(=O)[nH]c3ccccc3c2=O)cc1 | 0.343 |
| CCN1CCN(CC(=O)c2c(C)n(Cc3ccccc3)c3ccc(OC)cc23)CC1 | 0.191 |
| CCOc1ccc(Br)c(C2(O)CC(C)N(C)CC2C)c1 (configuration not stated) | 2.44 |
| O=C(c1cc2nc(-c3ccccc3)cc(-c3ccccc3)n2n1)N1CCC2(CC1)OCCO2 | -0.525 |
| CC1=NN(c2ccccc2)C(=O)C1/C=C1/C(=O)NC(=O)N(c2cccc(C)c2)C1=O (configuration not stated) | -0.395 |
| O=C(NC(Oc1ccccc1)C(Cl)(Cl)Cl)c1ccccc1 (configuration not stated) | -0.149 |
| c1cc2c(cc1CCNC1C3CC4CC(C3)CC1C4)OCO2 (configuration not stated) | 2.3 |

| Structure (SMILES) | z-score |
| --- | --- |
| Cc1ccc(-c2nc(N(C)C3CCN(C)CC3)c3ccccc3n2)cc1 | 2.91 |
| CCCCCCN=C(C)c1c(O)n(CCCC)c(=O)[nH]c1=O | -2.32 |
| CNC(=O)OCCc1nccn1C | 3.02 (active) |
| CN1CCCC1C(O)(c1ccccc1)c1ccccc1 (configuration not stated) | -0.0177 |
| Nc1c(C(=O)OCc2ccccc2)c2nc3ccccc3nc2n1Cc1cccs1 | 0.248 |
| N=c1c[n+](CC23CC4CC(CC(C4)C2)C3)[n-]o1 | 2.09 |
| CCC(C)C1N=C(c2ccccc2)c2cc(Cl)ccc2N(CC(=O)NCc2ccco2)C1=O (configuration not stated) | -0.0258 |
| Fc1ccc(NC2=NCCS2)cc1Cl | 4.82 (active) |
| O=C(c1cc(S(=O)(=O)N2CCCCC2)ccc1F)N1CCC2(CC1)OCCO2 | -0.0595 |
| Cn1cccc1CNCCc1ccccc1 | 6.88 (active) |
| CC1(C)CN2C(c3ccc(Cl)cc3)N2C1 (configuration not stated) | 0.161 |
| CCS(=O)(=O)N1CCC(C(=O)N2CCC3(CC2)OCCO3)CC1 | 0.00257 |
| CCCCCSc1cc(OC)c(CCNC)cc1OC | 0.115 |
| CCOC(=O)C1=C(NC(=S)NC(=O)c2ccccc2)c2ccccc2CC12CCCC2 | 2.46 |
| CN1CCC(N(C)c2nc(-c3ccccc3)nc3ccccc23)CC1 | 0.199 |
| c1cc2c(cc1CCNC1CCCCCC1)OCO2 | 0.232 |
| CCC(COC(=O)NC)NC(=O)Oc1cccc(C)c1 (configuration not stated) | -0.336 |
| CON(C)C(=O)Nc1ccc(Cl)cc1 | 0.516 |
| CCCCn1c(O)c(C(CC)=Nc2ccc(OC)cc2OC)c(=O)[nH]c1=O | -1.4 |
| OC(c1ccccc1)(c1ccccc1)c1ccncc1 | -0.0666 |
| CCCCCn1c(=O)c(C(=O)NCc2ccncc2)c(O)c2ccccc21 | -1.2 |
| O=C(C1CC(c2ccc(Cl)c(Cl)c2)=NO1)N1CCC2(CC1)OCCO2 (configuration not stated) | 0.509 |
| CCOC(=O)N(C)c1ccc(C(O)(C(=O)OCC)C(F)(F)F)cc1 (configuration not stated) | -0.0433 |
| CCOC(=O)C1C2NC(=O)N(Cc3ccccc3)C1(C)Oc1c(OC)cccc12 (configuration not stated) | 0.0221 |

| Structure (SMILES) | z-score |
| --- | --- |
| O=C(C1CCCN(c2nnc(-n3cccc3)s2)C1)N1CCC2(CC1)OCCO2 (configuration not stated) | 0.546 |
| O=C(c1ccc2c(c1)ncn2C1CCCCCC1)N1CCC2(CC1)OCCO2 | -0.0497 |
| c1ccc(CCNCc2ccccc2)cc1 | -0.78 |
| C=CCn1c(O)c(/C=C2/C=CC=N2)c(=O)[nH]c1=O | -0.219 |
| COC(=NC1CCCCC1)C(O)c1c[nH]c2ccccc12 (configuration not stated) | -0.119 |
| CCOC(=O)c1sc(/N=C/c2c(O)n(-c3cccc(C)c3)c(=O)[nH]c2=O)c(C#N)c1C | -0.627 |
| CC/C(=N\Nc1cccc2ccccc12)c1c(O)[nH]c(=O)[nH]c1=O | -0.114 |
| CC(Cc1ccccc1Sc1ccc(O)cc1)N(C)C (configuration not stated) | 1.64 |
| O=C(NC(=C(Cl)Cl)P(=O)(c1ccccc1)c1ccccc1)c1ccccc1 | -0.29 |
| O=P(OCC(F)(F)C(F)F)(N1CCCCC1)N1CCCCC1 | -0.0155 |
| Cc1cc(C)c(-n2c(O)c(/C=N/N3CCCCC3c3cccnc3)c(=O)[nH]c2=O)c(C)c1 (configuration not stated) | -0.531 |
| Cc1nn(Cc2ccccc2)c(C)c1C=C1C(=O)NC(=O)NC1=O | 2.1 |
| CCN1C(=O)C(=Cc2cc(C)n(C3CC3)c2C)C(=O)N(CC)C1=S | -0.0808 |
| CN(C(=O)Oc1ccc(Cl)c2cccnc12)c1ccccc1 | -0.251 |
| C1=C(c2c[nH]c3ccccc23)CCNC1 | 1.29 |
| CCOc1ccc(-n2c(O)c(C=NCCCn3ccnc3)c(=O)[nH]c2=O)cc1 | 0.0171 |
| Cc1cc(C=C2C(=O)N(C)C(=S)N(C)C2=O)c(C)n1C1CCCCC1 | -0.45 |
| Cc1[nH]c2c(Cl)cccc2c1CCN | 0.371 |
| CCCCN1C(=O)NC(=O)/C(=C/c2cnc(SC)nc2)C1=O | -0.221 |
| CCn1c(P(C)(=O)O)nc2ccccc21 | -0.338 |
| CC(=NCCC(c1ccccc1)c1ccccc1)c1c(O)n(C)c(=O)n(C)c1=O | -0.488 |

Reference: PubChem BioAssay AID488969 (Vanderbilt High Throughput Screening Facility, 2010)
